Most compounds without a hit are left out; they make up all but 8.1% or so of the library.
ELG1 DNA repair = inhibitors of ELG1-dependent DNA repair in HEK293T cells. HEK293T ELG1-luciferase reporter, luminescence, 16 h; DNA damage induced by 5-fluorouridine. Potency, µM (doses to about 46.1 µM), without a hit: at the highest dose activity change, negative = inhibition, usual class: inhibitors. 330,000 compounds, 2.3% hits. AID 504467; also: % is scaled to controls: 0 for no effect and ±100 for the full control effect; nearly all actives have a fitted effect of over 55% in size
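Luminescence from the luciferase reporter, measured 30 min after ONE-Glo reagent at room temperature, was the read-out. Beforehand, 2,000 cells per well were exposed for 16 hr at 37 °C to 5-fluorouridine together with compound or vehicle.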
KB-3-1 cytotox = KB-3-1 parental cell cytotoxicity; KB-3-1 viability, CellTiter-Glo ATP luminescence, 72 h; Potency, µM (highest dose often 46.1 µM), most hits filed as cytotoxic; 400,000 compounds, 1.4% hits; AID 1347075; also: % is scaled to controls: 0 for no effect and ±100 for the full control effect; nearly all actives have a fitted effect of over 60% in size
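Luminescent ATP read-out (CellTiter-Glo) measures survival of drug-naive KB-3-1 cells after 72 h compound exposure at 37 °C. Titration series was screened from lowest to highest concentration, with DMSO vehicle plates as background controls.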
SW480 rerep = induces DNA re-replication in SW480 colon adenocarcinoma cells | SW480 DNA re-replication, Hoechst DNA content imaging, 48 h | Potency, µM (highest dose often 46.1 µM), inactives show at the highest dose re-replication activation, actives largely listed as activators | 340,000 compounds, 1.8% hits | AID 624297; also: % of control where 0% means no effect; nearly all actives have a fitted effect of over 55% in size
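Quantitative HTS format with DMSO vehicle controls; 48 hr drug incubation at 37 C, then 40 min Hoechst staining and scanning imager measurement at 405 nm excitation.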
MCF10A rerep = DNA re-replication induction in MCF 10a cells | MCF 10A DNA re-replication, Hoechst nuclear intensity, 48 h | Potency, µM (top dose mostly 46.1 µM), inactives show at the top dose activity, positive = re-replication, usual class: activators | 350,000 compounds, 2.9% hits; also: % of control where 0% means no effect; nearly all actives have a fitted effect of over 50% in size
KB-V1 MDR tox = KB-V1 MDR subline cytotoxicity; AID 1347076; 400,000 compounds, 3.4% hits; KB-V1 MDR cells viability, CellTiter-Glo, 72 h; Potency, µM (highest dose often 46.1 µM), usual class: cytotoxic; also: % is scaled to controls: 0 for no effect and ±100 for the full control effect; nearly all actives have a fitted effect of over 60% in size
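Cells of the MDR subline KB-V1 are plated, dosed with compound at multiple concentrations, and incubated 72 h at 37 degrees C; CellTiter-Glo is then added and luminescence read after 10 min.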
The depositor's hits bear a star; i = inactive; u = inconclusive; x = not tested or not shown; [ ] = another dose, or the depositor's remark. Calls follow the shape of the dose curve; as a rule, active = well fitted curve in the direction sought with a large enough effect; inconclusive = small, poorly fitted or top-dose-only effect, or another doubt; inactive = no such curve, though single readings can be large; an effect the other way counts as inactive or inconclusive. Potency is read from the fitted curve at half-maximal effect.

SMILES	ELG1 DNA repair	KB-3-1 cytotox	SW480 rerep	MCF10A rerep	KB-V1 MDR tox
O=C1CC(c2cc(Br)ccc2F)c2cc3c(cc2N1)CCC3 (configuration not stated)	u	1.64µM*	1.16µM*	1.46µM*	u
Cc1ccc(C(=O)Nc2ccc3ncccc3c2)cc1	u	i	15.9%	9.5%	i
CC(C)C1C(=O)N(Cc2cn(CCC3OCCCO3)nn2)CCS(=O)(=O)N1Cc1ccc(-c2ccc(Cl)cc2)cc1 (configuration not stated)	x	i	x	x	i
Cc1cccc(/C=C(\C#N)c2nc3ccccc3c(=O)[nH]2)c1	x	i	x	x	i
COc1ccccc1N1CCN(C(=O)CCn2c(=O)[nH]c3ccccc3c2=O)CC1	-15.0%	i	-8.4%	-0.4%	i
CCN1c2ccccc2-c2nc(SCC(=O)Nc3c(C)cc(C)cc3C)ncc2S1(=O)=O	x	10.3µM*	x	x	4.61µM*
O=C(Cn1nc(C(F)(F)F)c2c1CCC2)Nc1ccccc1C(F)(F)F	-26.7%	i	-1.0%	-19.6%	i
CN(CC(=O)Nc1ccc(Cl)cc1)C(=O)CCc1nc2sc3c(c2c(=O)[nH]1)CCCC3	19.2%	i	u	18.4µM*	i
Cc1ccc(S(=O)(=O)C2(C(=O)N3CCN(C4CCCCC4)CC3)CC2)cc1	10.0%	i	19.0%	21.6%	16.4µM*
COc1ccccc1N1CCN(S(=O)(=O)c2c(C)nc3sccn3c2=O)CC1	x	i	x	x	u
O=C(c1cc(-c2ccccc2)nc2ccccc12)N1CCc2ccccc2C1	u	u	-7.9%	14.1%	18.4µM*
O=c1oc2ccc3ccccc3c2cc1-c1nnc(-c2ccccc2)o1	u	i	0.7%	1.03µM*	u
O=C1c2ccccc2C(=O)N1c1ccccn1	x	i	x	x	i
CCCOc1ccc(-c2nc3c(c(=O)[nH]c(=O)n3Cc3ccccc3)n2CCO)cc1OCC	-27.8%	i	u	-4.4%	i
Cc1cccn2c(=O)cc(COc3ccc(NC(=O)C(C)C)cc3)nc12	x	i	x	x	i
Cc1c(C)n(Cc2ccccc2)c2ccc(C(=O)OCCCN(C)C)cc12	u	u	u	20.6µM*	u
COCCNC(=O)C1(C)CCCN(C(=O)c2ccccc2OC)C1 (configuration not stated)	x	i	x	x	i
Cc1ccc(NC(=O)COc2cccc(Oc3ccccc3)c2)cc1S(=O)(=O)N1CCOCC1	u	16.4µM*	-4.0%	4.1%	11.6µM*
O=C(Nc1ccc(S(=O)(=O)N2CCCC2)cc1)c1ccc([N+](=O)[O-])o1	u	u	0.731µM*	1.84µM*	u
CN[C@H]1C[C@H]2c3[nH]c4ccc(-c5ccc(OC)cc5)cc4c3CCN2C(=O)[C@H]1[C@H](C)O	x	5.8µM*	x	x	u
Cc1ccc([C@@H]2CC(=O)[C@@H]3CN(S(=O)(=O)c4ccc(C)cc4)[C@H](c4cccc(Cl)c4)C[C@@H]3N2S(=O)(=O)c2ccc(Cl)cc2)cc1	x	i	x	x	i
CCCCNC(=O)C1CCN(c2nc(OC)nc(OC)n2)CC1	-2.2%	i	-1.4%	4.7%	20.6µM*
C=CCc1ccccc1OCC(O)CN1CCN(CCN2C(=O)c3cccc4cccc(c34)C2=O)CC1 (configuration not stated)	20.6µM*	u	u	u	u
COc1ccc(C(C(=O)NC2CCCCC2)N(C(=O)c2ccccn2)c2cccnc2)cc1 (configuration not stated)	7.0%	i	u	-2.5%	i
S=Cc1ccc(/C=C/c2ccnc3ccccc23)cc1	x	u	x	x	i
SMILES	ELG1 DNA repair	KB-3-1 cytotox	SW480 rerep	MCF10A rerep	KB-V1 MDR tox
O=C(N/N=C/c1ccco1)c1cc(C2CC2)nc2ccccc12	-2.0%	x	u	u	x
CCn1c(SCC(=O)Nc2nc3ccc(OC)cc3s2)nc2c1c(=O)n(C)c(=O)n2C	13µM*	i	2.2%	1.4%	2.06µM*
CSc1ccc(/C=C/C(=O)OCC(=O)c2ccc[nH]2)cc1	u	i	-6.2%	-4.5%	i
O=C(Nc1ccc(C2CC2(Cl)Cl)cc1)c1ccccc1Br (configuration not stated)	u	i	2.0%	u	18.4µM*
CCN[C@@H]1C[C@H](N)[C@H](O[C@H]2OC(CN)=CC[C@H]2N)[C@@H](O)[C@H]1O[C@H]1OC[C@@](C)(O)[C@@H](NC)[C@@H]1O	x	x	-3.5%	-4.3%	x
Cc1ccc(Cl)cc1N1CCN(C(=O)CCCn2c(=O)c3cccn3c3cccnc32)CC1	u	i	u	16.4µM*	u
COc1ccc(CCNc2nc3cc(OC)c(OC)cc3c3nc(-c4ccccc4)nn23)cc1OC	x	i	x	x	i
O=C(/C=C/[C@H]1O[C@@H](n2ccc(=O)[nH]c2=O)[C@H](O)[C@@H]1O)NCc1cccc2ccccc12	x	i	x	x	i
COc1ccc(CCNC(=O)c2cc3c(=O)n4ccccc4nc3n(CCCN3CCOCC3)c2=N)cc1OC	u	i	u	18.7%	i
O=c1c2ccccc2nc(/C=C/c2cc(Br)ccc2O)n1CCO	x	u	u	14.6µM*	u
Cc1cc(C(=O)CN2C(=O)c3cccc(N)c3C2=O)c(C)n1Cc1cccs1	u	i	u	2.59µM*	i
Cc1cccc2cc(CN(C(=S)NCC(C)C)C3CCCC3)c(=O)[nH]c12	-4.4%	i	1.5%	5.2%	u
CCOc1cccc(/C=N/Nc2nc(N3CCCC3)nc(N3CCCC3)n2)c1O	u	i	-3.4%	2.8%	u
O=C(Nc1nnc(-c2ccccc2SCc2ccccc2)s1)Nc1ccccc1F	21.1%	i	3.66µM*	1.9%	i
CCn1c(C(=O)O)c(CC(=O)Nc2ccc(Br)cc2C)c2ccccc21	-1.7%	i	20.0%	5.8%	i
CCn1c(SCC#N)nc2c(c1=O)C1(CCCC1)Cc1ccccc1-2	-15.1%	u	4.2%	u	i
CCc1nnc(NC(=O)C2CCN(c3ncnc4sc(C)c(C)c34)CC2)s1	u	i	-11.6%	2.2%	u
O=C(O)c1ccc2c(c1)SC1=NS(=O)(=O)CCN12	3.1%	i	-22.7%	10.5%	u

Bioassay records (PubChem)
